The target of one assay is BBS5. Nature of the assay: pooled miR-30 sensor sort-seq; sequence = guide strand. The settings on record: shRNA.
For TTTTATCATATACATGTTCTTG, the sensor-assay potency score (higher = more potent) is -0.69. Still for that read-out and setting: as for TTCGACTGTCAGAGCTTCGAGC, the figure is -0.723. On the same count and under the same terms, the figure for TATCATATACATGTTCTTGTGG is -0.0827.

As to TTAGAGTTAGCAGTCCTTGTTG, the sensor-assay potency score (higher = more potent) is -0.252. As for TTGAATTTGTTCGACTGTCAGA, the sensor-assay potency score (higher = more potent) is -0.412. On the same count and under the same terms, the figure for AACATATCCACCACTCTGCTGA is -0.129; for AAATTTTGAATCTCTAATCTTT it is -0.135; for TTAGTATATAGAGAGCTTCAGT it is -0.624. The same measure, in the same setting: the figure for TTTATCATATACATGTTCTTGT is 0.705. Same read-out and setting: as for TTCTACATCATCTTGAATTTGT, the figure is -0.245. Sequence TAAATATAAATTCAAAACGAGT returned a sensor-assay potency score (higher = more potent) of -1.56. In turn, TTTCCTTAACTGATTCTTGTAG displayed a sensor-assay potency score (higher = more potent) of -0.239.

The next assay addresses BCAR3. The description is as above. The settings on record: shRNA.
TGAATTTCTCATATCTCTCTGT: the sensor-assay potency score (higher = more potent) came to 0.413. For the sequence TTGGTGAACAGTTCTTTTGCAC, the sensor-assay potency score (higher = more potent) was found to be 0.174. The same measure, in the same setting: as for TTTTCTAACCTTGTGATCTGTG, the figure is -0.0388; as for TCTGATTGACTTGTGCACCTTT, 0.95.

As to TTGCACGTTTCAACATTGCTGT, the sensor-assay potency score (higher = more potent) was -0.296.

As to TCGCATTTGAAATTCAGTCTTG, the sensor-assay potency score (higher = more potent) is -0.471. For TTGAGGGACAAGGCTCTTCTGT, the sensor-assay potency score (higher = more potent) is -0.76.

TTGACTTGTGCACCTTTGCTGC showed a sensor-assay potency score (higher = more potent) of -0.561. TAGGAAGTCACCATCTCGCTGC yielded a sensor-assay potency score (higher = more potent) of 0.641. Still for that read-out and setting: as for TTGAATTTCTCATATCTCTCTG, the figure is 0.778; as for TTGAGGAACGGCACCTTGCAGG, -0.594. On the same count and under the same terms, the figure for TAACCTTGTGATCTGTGGCATT is -0.946.

For the next assay, the target named is BCL11A. Described as above. The settings on record: shRNA.
Turning to TGAAATTTGAACGTCTTGCCGC, the sensor-assay potency score (higher = more potent) amounted to 0.0443. In turn, TACTATATAATCTTAAACCTTT returned a sensor-assay potency score (higher = more potent) of -0.147. As to ATAACAAGTAGAAAGAACCATC, the sensor-assay potency score (higher = more potent) is -0.773. TTCACATTTGTAAACGTCCTTC had a sensor-assay potency score (higher = more potent) of -0.693.

Sequence TAAACAATCGTCATCCTCTGGC had a sensor-assay potency score (higher = more potent) of -0.0288. Regarding TTAATTGTCCTATCTGAGCAGG, the sensor-assay potency score (higher = more potent) was -0.599. For TTATTTTATACTCAACCTCTGT, the sensor-assay potency score (higher = more potent) is -0.873. The same measure, in the same setting: as for TTGACAACCAAGTAGATCTGGA, the figure is 0.0039. Still for that read-out and setting: the figure for TATCATTTGATTGTCCACTTGA is 0.591. TAAAAGACAACATAGAATGTAT registered a sensor-assay potency score (higher = more potent) of 0.0879.

As for TTGCACTATATTATCCTGCCAA, the sensor-assay potency score (higher = more potent) is -0.344. The same measure, in the same setting: the figure for TAGCATAGGAATCAACATGAGT is -0.704.

These data come from the OligoGym collection.
Further: reference of the scale not given here.
